Test results reported in PubChem BioAssay (EPA / NIEHS).
The source made the active and inactive calls. Rule for the calls: active = hit-call score of the fitted dose curve at least 0.9, where 1 is the maximum; inactive = score below 0.9.

Assay: CCTE_Shafer_MEA_dev_inter_network_spike_interval_mean: CCTE's Neural Network Formation Assay for Mean Inter-network Spike Interval, Shafer Lab (AID 2284047);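 for AC50: potency for a decrease in mean inter-network spike interval below DMSO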
Experimental: CCTE_Shafer_MEA_dev assay is conducted using Axion Biosystems 48 well microelectrode array (MEA) plates and Maestro recording system. Each well of the MEA plate contains a grid of 16 microelectrodes embedded in the culture surface. Electrically active cells, such as neurons, can be cultured over the electrodes, and electrical activity in these cells can be recorded extracellularly. The spontaneous firing of neurons is captured from each electrode on a microsecond timescale providing both temporally and spatially precise data. […] The CCTE_Shafer_MEA_dev assay uses primary cultures of rat cortical neurons. Recordings are made on days post-plating 5, 7, 9 and 12. As these cultures mature over time, neural networks develop functional activity and form cohesive networks in which electrical activity can be highly coordinated. CCTE_Shafer_MEA_dev_inter_network_spike_interval_mean is 1 of 19 assay components of the CCTE_Shafer_MEA_dev assay. It measures the average time interval between network spikes (temporally-clustered groups of actional potential firing across multiple electrodes) as the average time between peaks of consecutive network spikes during a recording in a microelectrode array (MEA) using Axion Biosystems Maestro 768 channel amplifier with the AxIS adaptive spike detector. To collapse across multiple recordings made on days post-plating 5, 7, 9 and 12, the trapezoidal area-under-the-curve of the component is calculated.Data from the assay component CCTE_Shafer_MEA_dev_inter_network_spike_interval_mean was analyzed into 1 assay endpoint. This assay endpoint, CCTE_Shafer_MEA_dev_inter_network_spike_interval_mean, was analyzed in the negative analysis fitting direction relative to DMSO as the negative control and baseline of activity. Using a type of functional reporter, gain or loss-of-signal activity can be used to understand electrical activity.
On the day prior to culture, each well was coated thoroughly with 150 uL of 0.05% polyethyleneimine (PEI, Sigma Cat P3143) in 50 mM HEPES (Sigma Cat H7523) at a pH of 8. The plate was incubated at 37C for one hour. PEI was rinsed out with 500 uL of sterile water three times. Plates were stored at 4C until the day of culture. This culture was plated at a seeding density of 1.5 x 10^5 cells/well on a 48-well MEA plate, prepared as described above. Cells were administered via a 25 uL media/laminin ([…]; Sigma Cat L2020-1MG) drop directly onto the microelectrode array, as adding the cells with the laminin results in better attachment than pre-coating with laminin. After 2 hours, an additional 475 uL of cortical media was added and the cells returned to the incubator. Exposure starts at day 0 of plating and is continued over twelve days of network development until the experiment is terminated. Cells are fed with fresh medium on DIV 5 and 9, following the recordings on those days. The entire volume of media in the well is exchanged and any vehicle or compound treatment is renewed. Complete details are found in OP-NHEERL/ISTD/SBB/TJS/2015-03-r0 (available on request, email shafer.tim@epa.gov). Measurement of the electrical activity is non-invasive, and recordings can be made from the same plate over multiple different days of the culture. In cortical neurons, this allows for the measurement of extracellular action potentials over the period during which networks form in the MEA plate.

Row | SMILES | outcome | AC50
1 | COP(=O)(OC)O/C(=C\Cl)c1cc(Cl)c(Cl)cc1Cl | inactive | 
2 | CC(C)(C)c1cc(O)ccc1O | inactive | 
3 | O=C(O)C(F)(F)C(F)(F)C(F)(F)C(F)(F)C(F)(F)C(F)(F)F | inactive | 
4 | CCOP(=S)(OCC)Oc1nc(Cl)c(Cl)cc1Cl | inactive | 
5 | O=C(O)C(F)(F)C(F)(F)C(F)(F)C(F)(F)C(F)(F)C(F)(F)C(F)(F)C(F)(F)C(F)(F)C(F)(F)F | inactive | 
6 | CC(=O)[O][Hg][c]1ccccc1 |  | 25.5 nM (active)
7 | C=C(C)C(=O)[O][Sn]([CH2]CCC)([CH2]CCC)[CH2]CCC | inactive | 
8 | ClC1(Cl)C2(Cl)C3(Cl)C4(Cl)C(Cl)(Cl)C5(Cl)C3(Cl)C1(Cl)C5(Cl)C24Cl (stereo unspecified) | inactive | 
9 | Cn1sc(Cl)cc1=O | inactive | 
10 | CCC(=O)C(CC(C)N(C)C)(c1ccccc1)c1ccccc1 (stereo unspecified) | inactive | 
11 | O=C1C2(Cl)C3(Cl)C4(Cl)C(Cl)(Cl)C5(Cl)C3(Cl)C1(Cl)C5(Cl)C24Cl (stereo unspecified) |  | 1.31 nM (active)
